These results are taken from PubChem BioAssay (NCATS).

Holding throughout (assay): qHTS profiling for inhibitors of Plasmodium falciparum proliferation (AID 504749); note: nearly all actives have a fitted effect of over 60% in size
Details in all cases: P. falciparum in erythrocytes, SYBR Green DNA, 72 h; series mostly up to 28.7 µM
(In qHTS, concentration-response curves come from the screen itself.)

For one assay, the system named is C2A. A digest of the protocol: (§1)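 Three-day growth assay of blood-stage parasites in erythrocytes (0.3% parasitemia, 2.5% hematocrit) at 37 C, 5% CO2, quantified by SYBR Green DNA staining after overnight detergent lysis.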
For a further assay, the system named is CP191. A digest of the protocol:
as §1

The subject of a further assay is CP201. The gist of the method: as §1
The test system of another assay is CP203. A digest of the protocol: as §1
The subject of the next assay is CP217. The gist of the method:
as §1

A further assay concerns CP237. The gist of the method:
as §1

In a further assay the test system is CP247. A digest of the protocol: as §1
For a further assay, the system named is CP252. The gist of the method:
as §1

The subject of the next assay is CP262. A digest of the protocol:
as §1

The subject of the next assay is ATS95. A digest of the protocol: as §1
The subject of another assay is CP185. The gist of the method:
as §1

Another assay relates to CP192. A digest of the protocol:
as §1

The next assay concerns CP194. The gist of the method: as §1
The test system of a further assay is CP211. The gist of the method: as §1
For a further assay, the system named is CP238. The gist of the method: as §1
The next assay relates to CP250. A digest of the protocol:
as §1

Another assay relates to CP256. A digest of the protocol: as §1
The test system of a further assay is CP260. The gist of the method:
as §1

The next assay has as its system CP265. A digest of the protocol:
as §1

The test system of another assay is CP215. A digest of the protocol: as §1

Structures are written as SMILES. Records with an inconclusive call do not appear. The source made the active and inactive calls. Calls come from the whole dose curve; as a rule, active = well fitted inhibition curve with a large enough effect; inconclusive = small, poorly fitted or top-dose-only effect; inactive = flat fitted curve, though single readings scatter.
Potency is the fitted concentration of half-maximal effect.

Regarding `CC(CN(C)C)C(C)(O)Cc1ccc(Cl)cc1` (stereo not given), the Potency result in the assay on C2A and in the assay on CP247 was “inactive” each time. Moreover, the outcome in the assay with CP191, in the assay with CP201, in the assay on CP217, with CP252 and with CP262 was inactive. The Potency is 13500 nM (active) in the assay with CP203 and 2510 nM (active) with CP237.

Turning to `Nc1ccc(C(=O)Oc2ccccc2)c(O)c1`, the Potency entry in the assay on ATS95, in the assay on C2A, in the assay on CP185, in the assay with CP237, in the assay on CP238 and in the assay with CP247 was “inactive” in each case. Also, the Potency result in the assay with CP250, in the assay on CP260 and in the assay with CP265 was “inactive” each time. For the same compound, the compound was classed as inactive with CP191, in the assay on CP192, in the assay on CP194, in the assay with CP201, in the assay on CP211 and with CP217. Moreover, the result in the assay on CP252, in the assay with CP256 and with CP262 was inactive.

As to `CCCCCCCCCCOc1cc2c(=O)c(C(=O)OCC)c[nH]c2cc1OCC`, the Potency was 2.8 nM (active) in the assay with ATS95; 10 nM (active) in the assay with C2A; 2.2 nM (active) with CP185; 3.5 nM (active) in the assay on CP237; 2.8 nM (active) with CP238; 0.3 nM (active) with CP247. The Potency was 0.0708 nM (active) in the assay on CP250 and 3.5 nM (active) in the assay on CP260. For the same compound, the call with CP192 and in the assay with CP217 was inactive.

Take `C=CCSCC1Nc2cc(Cl)c(S(N)(=O)=O)cc2S(=O)(=O)N1` (stereo not given): the Potency entry in the assay on ATS95, with C2A, in the assay on CP185, in the assay with CP215, in the assay on CP237 and in the assay with CP238 was “inactive” each time. For the same compound, the Potency result in the assay on CP247, with CP250 and in the assay with CP265 was “inactive” throughout. Also, the call in the assay with CP191, with CP192, with CP194, in the assay with CP201, in the assay with CP211 and in the assay on CP217 was inactive. Moreover, the call in the assay with CP252, in the assay with CP256 and with CP262 was inactive.

Take `Cc1cc(C)c(NC(=O)CN(CC(=O)O)CC(=O)O)c(C)c1Br`: the compound was classed as inactive in the assay on CP192, in the assay with CP194, in the assay on CP201, in the assay on CP211 and in the assay with CP262. Also, the Potency entry in the assay on CP215, in the assay with CP237 and in the assay with CP260 was “inactive” in each case.

With `COc1nccnc1NS(=O)(=O)c1ccc(N)cc1`, the Potency entry in the assay with ATS95, with C2A, with CP185, in the assay on CP237, in the assay on CP238 and with CP247 was “inactive” each time. Also, the Potency result in the assay on CP250, with CP260 and with CP265 was “inactive” throughout. The compound was called inactive in the assay with CP191, with CP192, in the assay on CP194, with CP201, with CP211 and in the assay with CP217. Moreover, the compound was classed as inactive with CP252, in the assay with CP256 and with CP262.

Consider `Cc1[nH]c(C)c(Cl)c(=O)c1Cl`, for which the Potency entry in the assay with ATS95, with C2A, with CP185, in the assay on CP203, in the assay with CP215 and in the assay on CP238 was “inactive” throughout. The Potency entry in the assay with CP247 and in the assay with CP265 was “inactive” in each case. The compound was called inactive in the assay on CP192, with CP194, in the assay on CP217 and in the assay on CP252. The Potency with CP237 and in the assay with CP260 was 8910 nM (active) in each case.

For the compound `CN1C[C@@H]2C[C@H]1CN2c1cc2c(cc1F)c(=O)c(C(=O)O)cn2C1CC1`, in the assay on CP192, the compound was classed as inactive. Moreover, the Potency entry in the assay on CP247 and in the assay on CP250 was “inactive” in each case.

Regarding `CCCCCC(C)N` (stereo not given), the Potency entry in the assay on ATS95, in the assay on C2A, with CP185, in the assay on CP215, in the assay with CP238 and with CP247 was “inactive” in each case. Also, the Potency result in the assay with CP250 and in the assay with CP265 was “inactive” each time. In addition, the outcome in the assay on CP192, in the assay with CP194, in the assay with CP201, with CP211, with CP256 and in the assay on CP262 was inactive. Besides, the Potency in the assay with CP260 is 10000 nM (active).

For the compound `NNc1nnc(NN)c2ccccc12`, the Potency result in the assay on ATS95, in the assay with C2A, with CP185, with CP203, in the assay on CP237 and in the assay with CP238 was “inactive” throughout. The Potency result in the assay with CP247, in the assay with CP250, in the assay with CP260 and with CP265 was “inactive” in each case. Besides, the compound was classed as inactive with CP191, with CP192, with CP194, in the assay with CP211, with CP217 and with CP252. Moreover, the compound was called inactive in the assay on CP256 and in the assay on CP262.

For `CC(C)c1cc2c(cc1S(=O)(=O)O)[C@@]1(C)CCC[C@@](C)(C(=O)O)[C@@H]1CC2`, the Potency entry in the assay with ATS95, in the assay with C2A, with CP185, in the assay with CP215, in the assay with CP237 and in the assay on CP238 was “inactive” throughout. Besides, the Potency entry in the assay on CP250, in the assay on CP260 and with CP265 was “inactive” each time. For the same compound, the call in the assay on CP191, in the assay on CP192, with CP194, with CP201, in the assay on CP211 and in the assay with CP217 was inactive. The compound was classed as inactive with CP252, in the assay with CP256 and with CP262.

For `CCN(CC)C(=O)c1cccc(C)c1`, the Potency entry in the assay with ATS95, in the assay with C2A, in the assay on CP185, in the assay on CP215, with CP237 and in the assay with CP238 was “inactive” each time. The Potency entry with CP247, in the assay with CP250 and in the assay on CP265 was “inactive” each time. Moreover, the result with CP191, in the assay on CP192, in the assay on CP194, with CP201, with CP211 and in the assay with CP217 was inactive. Moreover, the result in the assay with CP252, in the assay with CP256 and in the assay on CP262 was inactive.

Consider `CC(=O)Nc1ccccc1`, for which the Potency entry with C2A, with CP185, in the assay on CP203, in the assay on CP215, in the assay on CP237 and with CP238 was “inactive” in each case. Also, the Potency result in the assay on CP247, with CP250, in the assay with CP260 and in the assay with CP265 was “inactive” throughout. Moreover, the outcome with CP191, in the assay on CP192, in the assay with CP194, in the assay on CP201, in the assay on CP211 and in the assay with CP217 was inactive. For the same compound, the result with CP252, in the assay with CP256 and in the assay with CP262 was inactive.

Turning to `CC(=O)OC[C@H]1O[C@@](COC(C)=O)(O[C@H]2O[C@H](COC(C)=O)[C@@H](OC(C)=O)[C@H](OC(C)=O)[C@H]2OC(C)=O)[C@@H](OC(C)=O)[C@@H]1OC(C)=O`, the Potency result with C2A, in the assay on CP215, in the assay on CP237, in the assay with CP260 and in the assay on CP265 was “inactive” throughout. For the same compound, the outcome with CP192, with CP194, in the assay on CP201, in the assay on CP211 and in the assay on CP262 was inactive.

For the compound `O=C1C(c2[nH]c3ccccc3c2O)=Nc2ccccc21`, the Potency result in the assay on ATS95, in the assay with CP185, in the assay with CP238, in the assay with CP260 and with CP265 was “inactive” in each case. Besides, the outcome in the assay on CP192, in the assay with CP194, with CP201, in the assay with CP252, in the assay with CP256 and with CP262 was inactive.

Regarding `Cc1cc(-n2nc3ccc(Cl)cc3n2)c(O)c(C(C)(C)C)c1`, the compound was called inactive in the assay with CP192, in the assay on CP194, in the assay with CP201, with CP211 and with CP262. The Potency entry in the assay on CP215, in the assay on CP237 and in the assay with CP260 was “inactive” in each case.
